Data on 16 compounds can be found in PubChem BioAssay (NCI).

Structures are written as SMILES. Compounds without any hit were thinned out: in the full panel of roughly 83,000, 20% have a hit.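 Note: values are percent growth. 100 is the growth of untreated cells, values between 100 and 0 indicate rising inhibition; between -100 and 0 indicates cell death.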 Unmarked numbers belong to inactive results. Active and inactive are the calls of the source. The calls were made as follows: active = growth percent below 10; inactive = the rest.

Test systems include T-47D breast; BT-549 breast; MDA-MB-435 melanoma; SW-620 colon; MCF7 breast; HCT-116 colon; HCC-2998 colon; KM12 colon.
Common to all, as to assay: NCI-60 one-dose screen, 48 h (100 = growth as untreated, 0 = no growth, -100 = all killed)
Settings in all cases: 10 µM unless noted

Consider `CCN1CCN(Cc2ccc(NC(=O)Nc3ccc(-n4ccc5c(NC(=O)c6ccccc6)nccc54)cc3)cc2C(F)(F)F)CC1`, for which the growth in the assay on T-47D breast was 75.6%; in the assay with BT-549 breast, 68.5%; in the assay on MDA-MB-435 melanoma, -61.5% (active); in the assay with SW-620 colon, -11.9% (active); in the assay with MCF7 breast, -90% (active); with HCT-116 colon, -83.6% (active). In addition, the figures for the growth in the assay with HCC-2998 colon and with KM12 colon were 68.3% and 14.3%, respectively.
Turning to `CN1C(=O)C(C(=O)/C=C/c2ccccc2C(=O)O)C(=O)N(C)C1=O`, the growth in the assay with T-47D breast is 89.2%; with BT-549 breast it was 90.4%; in the assay with MDA-MB-435 melanoma, 101%; in the assay on SW-620 colon, 109%; in the assay on MCF7 breast, 112%; in the assay on HCT-116 colon it was 97.3%. Moreover, the growth with HCC-2998 colon is 116%; with KM12 colon, 104%.
As to `OC(CCCCCCCCC(O)CN1CCc2ccccc2C1)CN1CCc2ccccc2C1` (stereo not drawn), the growth with T-47D breast was 99.6%; in the assay with BT-549 breast it was 101%; in the assay with MDA-MB-435 melanoma, 99.8%; in the assay with SW-620 colon, 104%; with MCF7 breast it was 95.9%; in the assay on HCT-116 colon it was 98%. For the same compound, the results for the growth in the assay with HCC-2998 colon and in the assay with KM12 colon were 102% and 106%, respectively.
As to `C=C1C(=O)O[C@H]2[C@H]1CC/C(COC(=O)NCc1cn(C)c3ccccc13)=C\CC[C@@]1(C)O[C@@H]21`, the growth in the assay with T-47D breast is -54.1% (active); in the assay with BT-549 breast, -54.3% (active); in the assay on MDA-MB-435 melanoma, -30.4% (active); in the assay with SW-620 colon, -48.4% (active); with MCF7 breast, 3.65% (active); in the assay on HCT-116 colon it was -97.2% (active). Moreover, the growth in the assay on HCC-2998 colon was 49.1%; with KM12 colon, 39.5%.
Regarding `Cc1ccccc1C1CC(=O)c2ccccc2C1C` (stereo not drawn), the growth with T-47D breast is 107%; in the assay on BT-549 breast, 131%; with MDA-MB-435 melanoma, 91.3%; in the assay on SW-620 colon, 99.2%; with MCF7 breast, 115%; in the assay on HCT-116 colon, 95.3%. For the same compound, the growth is 104% with HCC-2998 colon and 107% in the assay with KM12 colon.
In the case of `CC(C)(CCc1ccccn1)C(=O)CCCc1ccccn1`, the growth is 95.2% with T-47D breast; 105% in the assay with BT-549 breast; 109% in the assay on MDA-MB-435 melanoma; 106% in the assay on SW-620 colon; 98.6% in the assay with MCF7 breast; 93.9% in the assay on HCT-116 colon. Also, the figures for the growth in the assay with HCC-2998 colon and with KM12 colon were 107% and 106%, respectively.
On to `O=C(CC(=O)c1ccccc1F)Nc1ccc([N+](=O)[O-])cc1`, for which the growth is 82.5% in the assay with T-47D breast; 89.7% in the assay on BT-549 breast; 88.3% in the assay on MDA-MB-435 melanoma; 109% with SW-620 colon; 81.3% with MCF7 breast; 90.5% in the assay on HCT-116 colon. Moreover, the values for the growth in the assay with HCC-2998 colon and in the assay with KM12 colon were 103% and 99.8%, respectively.
In the case of `COC(=O)[C@H](Cc1cn(C)cn1)NC(=O)[C@H](CC(C)C)NC(=O)Nc1cc(C(F)(F)F)cc(C(F)(F)F)c1`, the growth is -64.9% [100 µM] (active) in the assay with T-47D breast; -95.6% [100 µM] (active) with BT-549 breast; -97.1% [100 µM] (active) with MDA-MB-435 melanoma; -43.6% [100 µM] (active) with SW-620 colon; -86.5% [100 µM] (active) in the assay with MCF7 breast; -98% [100 µM] (active) with HCT-116 colon. The results for the growth with HCC-2998 colon and in the assay with KM12 colon were -90.3% [100 µM] (active) and -95.4% [100 µM] (active), respectively.
In the case of `Cc1cc(N)cc(C)c1-c1c(Br)cc(N)cc1Br`, the growth was 36.3% with T-47D breast; 35.8% in the assay on BT-549 breast; -44.3% (active) in the assay with MDA-MB-435 melanoma; 34.5% in the assay on SW-620 colon; 27.1% with MCF7 breast; 23.3% with HCT-116 colon. For the same compound, the results for the growth with HCC-2998 colon and with KM12 colon were 42.3% and 23.8%, respectively.
As for `Cc1nn(-c2ccccc2)c2nc3c(nc12)C1=NCCN1C(c1ccc(Cl)cc1)N3` (stereo not drawn), the growth in the assay on T-47D breast is 75.1%; in the assay with BT-549 breast, 98.3%; with MDA-MB-435 melanoma, 51.5%; in the assay on SW-620 colon it was 76.6%; in the assay with MCF7 breast, 35.3%; in the assay on HCT-116 colon, 68.8%. Further, the growth with HCC-2998 colon was -25.2% (active); in the assay on KM12 colon, 66%.
For the compound `CCS(=O)(=O)Nc1cccc(Nc2c3cccc(C)c3nc3c(C)cccc23)c1OC`, the growth is 22.2% with T-47D breast; 15.8% in the assay on BT-549 breast; 54.9% with MDA-MB-435 melanoma; 33.2% in the assay on SW-620 colon; 11.6% in the assay with MCF7 breast; 22.9% with HCT-116 colon. Moreover, the growth with HCC-2998 colon was 1.62% (active); with KM12 colon, 15.4%.
As to `CC(C)(C)OC(=O)N1CCCN(CCNc2nccc(-c3c(-c4cccc(O)c4)nc4sccn34)n2)S1(=O)=O`, the growth with T-47D breast is 86.6%; in the assay with BT-549 breast, 136%; in the assay on MDA-MB-435 melanoma it was 54.1%; in the assay on SW-620 colon, 131%; in the assay with MCF7 breast, 97.8%; in the assay with HCT-116 colon, 81.7%. The growth in the assay with HCC-2998 colon is 108%; in the assay on KM12 colon it was 111%.
Regarding `CSc1nc(N)c2[nH]c(-c3cc4ccccc4[nH]c3=O)nc2n1`, the growth in the assay with T-47D breast is 72.9%; in the assay on BT-549 breast, 47.9%; in the assay on MDA-MB-435 melanoma, 102%; with SW-620 colon, 90.1%; in the assay with MCF7 breast, 65.7%; in the assay on HCT-116 colon it was 53.9%. The growth in the assay with HCC-2998 colon was 95%; in the assay on KM12 colon, 96.9%.
Turning to `O=C(O)C(CCc1ccccc1)NCc1ccccc1` (stereo not drawn), the growth with T-47D breast was 96.3%; in the assay with BT-549 breast, 47.4%; in the assay on MDA-MB-435 melanoma it was 104%; in the assay with SW-620 colon, 102%; in the assay on MCF7 breast it was 95.3%; in the assay on HCT-116 colon it was 90.7%. Further, the growth in the assay with HCC-2998 colon was 97.2%; in the assay with KM12 colon it was 100%.
Turning to `C=C(C)[C@@H]1CC[C@]2(C(=O)NC(COC(=O)C(Cl)Cl)(COC(=O)C(Cl)Cl)COC(=O)C(Cl)Cl)CC[C@]3(C)[C@H](CC[C@@H]4[C@@]5(C)CC[C@H](OC(C)=O)C(C)(C)[C@@H]5CC[C@]43C)[C@@H]12`, the growth is 31.9% with T-47D breast; 80.4% with BT-549 breast; 73.6% in the assay with MDA-MB-435 melanoma; 62.1% with SW-620 colon; 21.4% in the assay with MCF7 breast; -16.7% (active) with HCT-116 colon. The growth in the assay on HCC-2998 colon was 66.1%; in the assay on KM12 colon, 36.8%.
In the case of `CS(=O)(=O)c1ccc(C(=O)N/N=C/c2ccccc2Cl)cc1`, the growth with T-47D breast was 87.5%; with BT-549 breast it was 92.7%; in the assay on MDA-MB-435 melanoma it was 106%; in the assay on SW-620 colon it was 97.3%; in the assay with MCF7 breast it was 93.3%; in the assay with HCT-116 colon it was 94.3%. Also, the growth with HCC-2998 colon was 95.8%; with KM12 colon, 100%.
